From PubChem BioAssay (EPA / NIEHS)
Records with an inconclusive call do not appear. Calls of active or inactive are those of the source. Rule for the calls, unless noted: active = hit-call score of the fitted dose curve at least 0.9, where 1 is the maximum; inactive = score below 0.9.

Assays:
[1] = target: Paired box protein Pax-6 (Homo sapiens) (UniProt P26367); experiment: ATG_Pax6_CIS: Attagene CIS-FACTORIAL HepG2 Assay for human Paired Box 6 (PAX6) (AID 2282956); details: HepG2 CIS-FACTORIAL PAX6 reporter transcription, RNA readout; actives raise or lower the signal
Sequence of Paired box protein Pax-6 (Homo sapiens) (P26367 whole entry, looked up): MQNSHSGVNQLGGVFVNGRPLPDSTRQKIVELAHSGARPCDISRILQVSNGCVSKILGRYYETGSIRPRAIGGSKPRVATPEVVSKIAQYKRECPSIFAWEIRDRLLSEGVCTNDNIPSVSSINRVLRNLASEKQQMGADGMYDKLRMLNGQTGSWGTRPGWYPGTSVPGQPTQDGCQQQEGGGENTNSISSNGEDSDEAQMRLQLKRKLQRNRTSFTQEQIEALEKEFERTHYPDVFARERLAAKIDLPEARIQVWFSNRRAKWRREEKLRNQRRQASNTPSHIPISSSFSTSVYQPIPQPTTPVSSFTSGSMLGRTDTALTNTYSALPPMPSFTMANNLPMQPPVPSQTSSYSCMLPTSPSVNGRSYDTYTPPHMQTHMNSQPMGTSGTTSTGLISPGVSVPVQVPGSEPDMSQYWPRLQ
How it was run: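 HepG2 cells transiently transfected with cis-promoter-driven multiplexed reporter units sensing endogenous transcription factor activity; 24 h chemical exposure. Reporter mRNA quantified by RT-PCR, 6-FAM labelling, HpaI digestion and capillary electrophoresis; bidirectional fit versus DMSO baseline.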

[2] = ATG_PXRE_CIS: Attagene CIS-FACTORIAL HepG2 Assay for human Pregnane X Receptor Element (PXRE) (AID 2282957); details: HepG2 Attagene CIS-FACTORIAL PXRE reporter, mRNA; actives raise or lower the signal
How it was run: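 Cis-element reporter mRNA in human hepatoma HepG2 cells is measured 24 h post-dosing by RT-PCR, primer-extension labeling and capillary electrophoresis; gain or loss of signal is fitted relative to DMSO.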

[3] = ATG_RORE_CIS: Attagene CIS-FACTORIAL HepG2 Assay for human RAR-related Orphan Receptor Element (RORE) (AID 2282959); details: HepG2 Attagene cis-factorial RORE reporter, mRNA; actives raise or lower the signal
How it was run: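 Transiently transfected HepG2 reporter cells were treated 24 h. Reporter transcripts were detected by RT-PCR and capillary electrophoresis, with bidirectional fitting against DMSO.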

[4] = ATG_Sox_CIS: Attagene CIS-FACTORIAL HepG2 Assay for human SRY-box transcription factor (SOX) (AID 2282960); details: HepG2 Attagene cis-factorial SOX reporter, mRNA; actives raise or lower the signal
How it was run: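 Gain- or loss-of-signal endpoint, fitted bidirectionally with DMSO as negative control. Based on reporter mRNA from transfected HepG2 cells harvested 24 h post-treatment and quantified via RT-PCR and capillary electrophoresis.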

[5] = target: Transcription factor Sp1 (Homo sapiens) (UniProt P08047); experiment: ATG_Sp1_CIS: Attagene CIS-FACTORIAL HepG2 Assay for human Specificity Protein 1 (Sp1) (AID 2282961); details: HepG2 Sp1 cis-reporter transcription, actives raise or lower the signal
Sequence of Transcription factor Sp1 (Homo sapiens) (P08047 whole entry, looked up, the tested form may be a part): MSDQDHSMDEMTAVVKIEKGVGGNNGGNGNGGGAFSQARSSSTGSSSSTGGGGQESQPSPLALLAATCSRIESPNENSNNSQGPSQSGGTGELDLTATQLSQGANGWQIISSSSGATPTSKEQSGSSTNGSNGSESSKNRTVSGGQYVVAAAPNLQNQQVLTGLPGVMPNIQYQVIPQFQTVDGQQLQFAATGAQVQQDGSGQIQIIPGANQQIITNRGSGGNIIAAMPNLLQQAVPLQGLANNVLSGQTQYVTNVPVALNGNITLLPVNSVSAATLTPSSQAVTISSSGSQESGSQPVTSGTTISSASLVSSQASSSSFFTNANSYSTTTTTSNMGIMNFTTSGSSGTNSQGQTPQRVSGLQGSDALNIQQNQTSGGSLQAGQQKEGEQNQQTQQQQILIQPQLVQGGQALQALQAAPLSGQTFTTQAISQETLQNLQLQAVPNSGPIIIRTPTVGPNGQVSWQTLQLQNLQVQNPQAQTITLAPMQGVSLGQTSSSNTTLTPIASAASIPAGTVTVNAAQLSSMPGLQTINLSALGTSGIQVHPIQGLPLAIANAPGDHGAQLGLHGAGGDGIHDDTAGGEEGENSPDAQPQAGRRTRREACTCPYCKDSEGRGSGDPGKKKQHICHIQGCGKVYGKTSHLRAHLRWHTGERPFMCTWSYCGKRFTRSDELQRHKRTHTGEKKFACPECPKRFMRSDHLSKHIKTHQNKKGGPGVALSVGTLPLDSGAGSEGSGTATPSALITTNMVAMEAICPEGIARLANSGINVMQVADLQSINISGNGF
How it was run: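 Endpoint reflects endogenous Sp1 transcriptional activity, not an exogenous fusion protein: HepG2 cells with transfected cis-regulated reporters, 24 h dosing, RT-PCR/capillary electrophoresis mRNA read-out, DMSO-normalised bidirectional fit.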

[6] = ATG_SREBP_CIS: Attagene CIS-FACTORIAL HepG2 Assay for human Sterol Regulatory Element Binding (SREBP) (AID 2282962); details: HepG2 Attagene cis-factorial SREBP reporter, mRNA; actives raise or lower the signal
How it was run: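 HepG2 cells transiently transfected with multiplexed cis-promoter reporter units sensing endogenous transcription factors; reporter mRNA measured 24 h after dosing by RT-PCR, 6-FAM labeling, HpaI digestion and capillary electrophoresis. Bidirectional fit versus DMSO.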

[7] = target: Signal transducer and activator of transcription 3 (Homo sapiens) (UniProt P40763); experiment: ATG_STAT3_CIS: Attagene CIS-FACTORIAL HepG2 Assay for human Signal Transducer and Activator of Transcription 3 (STAT3) (AID 2282963); details: HepG2, Attagene cis-factorial STAT3 reporter transcription; actives raise or lower the signal
Sequence of Signal transducer and activator of transcription 3 (Homo sapiens) (P40763 whole entry, looked up): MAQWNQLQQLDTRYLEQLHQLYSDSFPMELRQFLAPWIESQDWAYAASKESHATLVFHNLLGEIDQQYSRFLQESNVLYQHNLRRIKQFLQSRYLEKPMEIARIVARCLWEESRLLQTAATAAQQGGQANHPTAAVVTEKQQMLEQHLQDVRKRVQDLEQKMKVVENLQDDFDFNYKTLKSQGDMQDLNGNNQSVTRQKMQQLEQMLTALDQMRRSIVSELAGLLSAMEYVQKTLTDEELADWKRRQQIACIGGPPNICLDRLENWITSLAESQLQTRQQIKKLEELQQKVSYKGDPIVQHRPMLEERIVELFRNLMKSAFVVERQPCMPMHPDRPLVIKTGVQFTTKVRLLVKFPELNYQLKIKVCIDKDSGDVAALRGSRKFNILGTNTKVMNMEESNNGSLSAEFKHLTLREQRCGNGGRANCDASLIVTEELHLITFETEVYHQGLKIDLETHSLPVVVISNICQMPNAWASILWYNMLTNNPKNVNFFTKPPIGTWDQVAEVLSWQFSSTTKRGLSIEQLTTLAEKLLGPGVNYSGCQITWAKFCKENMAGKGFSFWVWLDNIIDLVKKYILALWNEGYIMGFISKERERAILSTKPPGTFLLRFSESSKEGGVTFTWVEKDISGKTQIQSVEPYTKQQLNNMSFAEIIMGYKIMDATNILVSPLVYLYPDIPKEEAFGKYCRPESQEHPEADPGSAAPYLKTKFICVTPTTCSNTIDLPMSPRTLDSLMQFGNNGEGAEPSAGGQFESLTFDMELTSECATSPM
How it was run: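 Transcript-level reporter assay. HepG2 transient MRTU transfection, 24 h exposure, fluorescence detection after RT-PCR and CE; DMSO baseline.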

[8] = ATG_TA_CIS: Attagene CIS-FACTORIAL HepG2 Assay for human TA Basal Promoter (AID 2282964); details: HepG2 Attagene CIS-factorial TA basal promoter reporter; actives raise or lower the signal
How it was run: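 HepG2 cells transiently transfected with multiple reporter units under cis promoter elements, reporting endogenous transcription factor activity; this endpoint tracks the TA basal promoter as background control. Reporter mRNA after 24 h dosing measured by RT-PCR/capillary electrophoresis; bidirectional fits versus DMSO.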

[9] = ATG_TCF_b_cat_CIS: Attagene CIS-FACTORIAL HepG2 Assay for human T-Cell-Factor with beta-catenin (TCF/b-cat) (AID 2282965); details: HepG2 TCF/beta-catenin cis-reporter transcription, actives raise or lower the signal
How it was run: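 In this cis-format system, transfected HepG2 cells report endogenous transcription factor activity. Readout after 24 h exposure is reporter transcript abundance from RT-PCR and capillary electrophoresis, analysed for gain or loss of signal versus DMSO.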

[10] = ATG_TAL_CIS: Attagene CIS-FACTORIAL HepG2 Assay for human TAL Basal Promoter (AID 2282966); details: HepG2 Attagene cis-factorial TAL promoter reporter; actives raise or lower the signal;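 note: background control endpoint measuring basal TAL promoter reporter mRNA not a specific factor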
How it was run: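 In this cell-based multiplex, HepG2 liver cells bearing cis-promoter reporter constructs are dosed for 24 hours. Total RNA is reverse-transcribed and amplified, labelled fragments are sized by capillary electrophoresis, and signal changes are fitted bidirectionally versus DMSO.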

[11] = ATG_TGFb_CIS: Attagene CIS-FACTORIAL HepG2 Assay for human Transforming Growth Factor (TGF) (AID 2282967); details: HepG2 Attagene CIS TGFb reporter, mRNA transcription; actives raise or lower the signal
How it was run: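 HepG2 cells transiently transfected with cis-promoter-driven multiple reporter units measure endogenous TF activity; reporter mRNA quantified at 24 h by RT-PCR, FAM labeling, HpaI digestion and capillary electrophoresis. Bidirectional fit vs DMSO.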

[12] = ATG_VDRE_CIS: Attagene CIS-FACTORIAL HepG2 Assay for human Vitamin D Receptor Element (VDRE) (AID 2282968); details: HepG2 VDRE cis-reporter transcription, actives raise or lower the signal
How it was run: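 RT-PCR/CE readout of reporter mRNA; HepG2, transient transfection, 24 h dosing; DMSO baseline; bidirectional analysis.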

[13] = target: Nuclear receptor subfamily 1 group I member 3 (Homo sapiens) (UniProt Q14994); experiment: ATG_CAR_TRANS: Attagene TRANS-FACTORIAL HepG2 Assay for human Constitutive Androstane Receptor (CAR) (AID 2282969; active = hit-call score of the fitted dose curve at least 0.9, where 1 is the maximum;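 note: activators raise reporter mRNA above DMSO so AC50 marks induction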); details: HepG2 Attagene TRANS-FACTORIAL CAR reporter
Sequence of Nuclear receptor subfamily 1 group I member 3 (Homo sapiens) (Q14994 whole entry, looked up, the tested form may be a part): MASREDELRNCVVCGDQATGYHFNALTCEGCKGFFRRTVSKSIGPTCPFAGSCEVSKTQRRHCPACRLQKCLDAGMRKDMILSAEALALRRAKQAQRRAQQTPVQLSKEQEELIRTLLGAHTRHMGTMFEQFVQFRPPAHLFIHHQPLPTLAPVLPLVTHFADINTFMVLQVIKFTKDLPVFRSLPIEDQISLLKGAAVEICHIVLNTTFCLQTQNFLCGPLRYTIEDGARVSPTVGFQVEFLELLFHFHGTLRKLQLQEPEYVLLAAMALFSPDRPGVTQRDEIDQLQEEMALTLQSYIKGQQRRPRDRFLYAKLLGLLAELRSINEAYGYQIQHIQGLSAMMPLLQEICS
How it was run: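 HepG2 cells transiently transfected with multiplexed GAL4-UAS reporter units expressing chimeric NR-Gal4 proteins; compound exposure 24 h. Reporter mRNA measured by RT-PCR, 6-FAM labelling, HpaI digestion and capillary electrophoresis; gain-of-signal fitted against DMSO baseline.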

[14] = target: X-box-binding protein 1 (Homo sapiens) (UniProt P17861); experiment: ATG_Xbp1_CIS: Attagene CIS-FACTORIAL HepG2 Assay for human X-box Binding Protein 1 (XBP1) (AID 2282972); details: HepG2 XBP1 cis-element reporter, Attagene multiplex; actives raise or lower the signal
Sequence of X-box-binding protein 1 (Homo sapiens) (P17861 whole entry, looked up): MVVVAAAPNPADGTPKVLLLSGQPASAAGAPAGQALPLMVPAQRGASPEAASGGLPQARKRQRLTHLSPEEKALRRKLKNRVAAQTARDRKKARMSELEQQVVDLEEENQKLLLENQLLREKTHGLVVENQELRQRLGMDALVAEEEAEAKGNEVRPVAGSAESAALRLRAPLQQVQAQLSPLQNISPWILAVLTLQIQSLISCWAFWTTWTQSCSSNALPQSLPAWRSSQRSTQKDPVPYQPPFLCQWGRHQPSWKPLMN
How it was run: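 HepG2 cells transiently transfected with multiple cis-element reporter units report endogenous TF activity; 24 h exposure, then reporter mRNA measured by RT-PCR, 6-FAM labelling, HpaI digestion and capillary electrophoresis. Bidirectional fitting versus DMSO.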

[15] = ATG_M_19_TRANS: Attagene TRANS-FACTORIAL HepG2 Assay for M19 Transcription Factor (Internal Marker) (AID 2282974; active = hit-call score of the fitted dose curve at least 0.9, where 1 is the maximum); details: HepG2 Attagene TRANS-FACTORIAL M19 internal marker reporter
How it was run: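 Using RT-PCR and capillary electrophoresis, reporter mRNA from transiently transfected human HepG2 cells was quantified following 24 h exposure; activity was fitted in the positive direction against DMSO.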

[16] = ATG_GAL4_TRANS: Attagene TRANS-FACTORIAL HepG2 Assay for GAL4 (Internal Marker) (AID 2282976; active = hit-call score of the fitted dose curve at least 0.9, where 1 is the maximum); details: HepG2 Attagene TRANS GAL4 internal marker reporter
How it was run: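 RT-PCR/capillary electrophoresis readout of reporter mRNA. HepG2, transient MRTU transfection (GAL4-UAS reporters), 24 h compound exposure. Background-control endpoint, positive direction vs DMSO baseline.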

[17] = target: Glucocorticoid receptor (Homo sapiens) (UniProt P04150); experiment: ATG_GR_TRANS: Attagene TRANS-FACTORIAL HepG2 Assay for human Glucocorticoid Receptor (GR) (AID 2282978; active = hit-call score of the fitted dose curve at least 0.9, where 1 is the maximum;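 note: activators score as hits since higher reporter transcript over DMSO is fitted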); details: HepG2 Attagene TRANS GR reporter, mRNA transcription
Sequence of Glucocorticoid receptor (Homo sapiens) (P04150 whole entry, looked up, the tested form may be a part): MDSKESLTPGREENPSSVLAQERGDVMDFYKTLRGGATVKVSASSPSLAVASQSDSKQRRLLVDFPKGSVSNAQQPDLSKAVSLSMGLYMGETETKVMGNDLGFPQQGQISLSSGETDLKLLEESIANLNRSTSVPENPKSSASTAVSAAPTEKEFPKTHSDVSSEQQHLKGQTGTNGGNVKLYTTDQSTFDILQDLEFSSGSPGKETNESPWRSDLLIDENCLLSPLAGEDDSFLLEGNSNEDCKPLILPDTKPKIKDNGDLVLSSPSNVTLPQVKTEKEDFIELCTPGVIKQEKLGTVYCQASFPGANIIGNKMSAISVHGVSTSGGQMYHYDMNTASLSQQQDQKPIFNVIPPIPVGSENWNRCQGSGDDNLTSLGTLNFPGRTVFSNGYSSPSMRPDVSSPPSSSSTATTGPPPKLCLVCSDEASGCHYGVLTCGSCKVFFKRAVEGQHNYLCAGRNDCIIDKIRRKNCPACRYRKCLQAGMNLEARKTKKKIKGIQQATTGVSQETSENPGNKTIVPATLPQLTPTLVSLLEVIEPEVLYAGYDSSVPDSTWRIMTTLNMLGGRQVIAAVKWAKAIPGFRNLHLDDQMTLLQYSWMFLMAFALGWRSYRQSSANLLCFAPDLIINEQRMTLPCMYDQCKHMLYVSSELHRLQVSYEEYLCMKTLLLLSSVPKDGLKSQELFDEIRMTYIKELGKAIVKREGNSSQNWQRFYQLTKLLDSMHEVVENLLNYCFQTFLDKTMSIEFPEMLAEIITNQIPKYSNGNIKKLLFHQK
How it was run: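 Exogenous NR-GAL4 fusion activity was assessed through induced GAL4-UAS reporter transcripts in transfected human HepG2 cells, quantified after 24 h by RT-PCR and fluorescent capillary electrophoresis with DMSO as baseline.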

[18] = ATG_PPRE_CIS: Attagene CIS-FACTORIAL HepG2 Assay for human Peroxisome Proliferator-activated Response Element (PPRE) (AID 2282958); details: HepG2 PPRE cis-element reporter, Attagene transcription factor profiling; actives raise or lower the signal
How it was run: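 Measured endpoint: PPRE-controlled reporter mRNA, detected by RT-PCR and capillary electrophoresis fluorescence, from transiently transfected HepG2 cells 24 h after dosing. Curves fitted in both directions using DMSO baseline.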

[19] = target: Steroid hormone receptor ERR1 (Homo sapiens) (UniProt P11474); experiment: ATG_ERRa_TRANS: Attagene TRANS-FACTORIAL HepG2 Assay for human Estrogen-Related Receptor alpha (ERRa) (AID 2282971; active = hit-call score of the fitted dose curve at least 0.9, where 1 is the maximum); details: HepG2 Attagene TRANS reporter, ERRa transactivation
Sequence of Steroid hormone receptor ERR1 (Homo sapiens) (P11474 whole entry, looked up, the tested form may be a part): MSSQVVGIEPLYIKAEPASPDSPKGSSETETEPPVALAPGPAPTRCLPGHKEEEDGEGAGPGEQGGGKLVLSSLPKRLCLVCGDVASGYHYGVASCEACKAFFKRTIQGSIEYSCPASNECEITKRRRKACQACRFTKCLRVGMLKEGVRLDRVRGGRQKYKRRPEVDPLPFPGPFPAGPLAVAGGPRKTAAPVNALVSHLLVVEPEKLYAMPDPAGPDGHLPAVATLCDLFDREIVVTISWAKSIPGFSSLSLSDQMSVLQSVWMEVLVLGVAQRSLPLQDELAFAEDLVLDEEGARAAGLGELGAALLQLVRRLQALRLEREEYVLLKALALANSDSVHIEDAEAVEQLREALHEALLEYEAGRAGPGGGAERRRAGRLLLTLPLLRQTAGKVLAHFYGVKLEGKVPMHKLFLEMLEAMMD
How it was run: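 Transfected HepG2, 24 h dosing, ERRa-Gal4 chimera driving GAL4-UAS reporter. Readout: reporter mRNA via RT-PCR plus capillary electrophoresis (fluorescence). Positive direction vs DMSO control.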

[20] = target: Estrogen-related receptor gamma (Homo sapiens) (UniProt P62508); experiment: ATG_ERRg_TRANS: Attagene TRANS-FACTORIAL HepG2 Assay for human Estrogen-Related Receptor gamma (ERRg) (AID 2282977; active = hit-call score of the fitted dose curve at least 0.9, where 1 is the maximum;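 note: hits increase reporter signal over DMSO so potencies reflect activators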); details: HepG2 Attagene TRANS reporter, ERRg transactivation
Sequence of Estrogen-related receptor gamma (Homo sapiens) (P62508 whole entry, looked up, the tested form may be a part): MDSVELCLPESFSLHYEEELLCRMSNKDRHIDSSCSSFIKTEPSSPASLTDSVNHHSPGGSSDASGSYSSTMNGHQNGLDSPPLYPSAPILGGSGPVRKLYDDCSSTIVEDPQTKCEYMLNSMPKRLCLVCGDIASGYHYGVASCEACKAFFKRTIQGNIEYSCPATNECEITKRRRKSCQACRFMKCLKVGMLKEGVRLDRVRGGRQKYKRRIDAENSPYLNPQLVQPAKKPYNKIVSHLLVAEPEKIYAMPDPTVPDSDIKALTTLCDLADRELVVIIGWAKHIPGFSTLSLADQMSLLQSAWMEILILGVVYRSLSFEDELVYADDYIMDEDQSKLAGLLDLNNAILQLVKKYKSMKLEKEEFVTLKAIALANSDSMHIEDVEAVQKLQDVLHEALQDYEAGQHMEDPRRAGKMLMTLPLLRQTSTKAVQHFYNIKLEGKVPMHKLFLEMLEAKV
How it was run: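 Transfect HepG2 with multiple GAL4-UAS reporter transcription units; dose chemicals 24 h; isolate RNA, reverse-transcribe with oligo(dT), PCR-amplify, label with 6-FAM, digest with HpaI; size fragments by capillary electrophoresis. DMSO serves as negative control.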

Measured: AC50

CC(=O)O[C@H]1C[C@@H]2CC[C@@]1(C)C2(C)C
not listed: [18] | [19] | [20]
inactive: all other assays above

O=C(Nc1ccc2c(O)c(N=Nc3ccc(N=Nc4ccc(S(=O)(=O)O)cc4)cc3)c(S(=O)(=O)O)cc2c1)c1ccccc1
not listed: [14] | [15] | [16] | [17] | [18] | [19] | [20]
inactive: all other assays above

CC(C)(CO)[C@@H](O)C(=O)NCCC(=O)O
active: [2] 53.4 µM
not listed: [3] | [5] | [12] | [15] | [17] | [19] | [20]
inactive: all other assays above

COc1ccc(N=Nc2cc(C)c(N=Nc3ccc(S(=O)(=O)O)cc3)cc2OC)cc1
active: [1] 100 µM | [2] 23.1 µM | [3] 8.45 µM | [5] 175 µM | [6] 162 µM | [7] 162 µM | [11] 172 µM
not listed: [16] | [17] | [18] | [19] | [20]
inactive: all other assays above

C=C(C)C(=O)OCCOCCOCCOCCOC(=O)C(=C)C
active: [2] 35.3 µM
not listed: [13] | [17] | [18] | [19] | [20]
inactive: all other assays above

CC(=O)NCCO
not listed: [13] | [18] | [19] | [20]
inactive: all other assays above

C[C@H](CCC(=O)NCC(=O)O)[C@H]1CC[C@H]2[C@@H]3[C@H](O)C[C@@H]4C[C@H](O)CC[C@]4(C)[C@H]3C[C@H](O)[C@]12C
not listed: [13] | [16] | [18] | [19] | [20]
inactive: all other assays above

CN(C)c1ccncc1
active: [2] 71.6 µM
not listed: [13] | [16] | [17] | [18]
inactive: all other assays above
